Reference: PubChem BioAssay (NCI)
This is part of a sample that, as a whole, favours compounds with a hit. Of some 83,000 tested, about 20% had one in any assay.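 48-hour exposure, single concentration, 96-well plates; percent growth endpoint where 0 means no net growth. Active: below 10.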 Unmarked numbers belong to inactive results. Calls of active or inactive are those of the source.

tested on: HL-60(TB) leukemia; assay: NCI-60 one-dose screen, 48 h (100 = growth as untreated, 0 = no growth, -100 = all killed); settings: 10 µM unless noted

In the case of `Oc1cccc2ccc(-c3nnc(SCc4ccc(O)c5ncccc45)n3-c3ccccc3)nc12`, the growth is reported as 3.4% (active).
For `C#CCN(C)CCCOc1ccc(NCc2ccc(/C=C/C(=O)NO)cc2)cc1Cl`, the growth was 6.07% (active).
With `Oc1ccccc1-c1nnc(SCc2ccc(O)c3ncccc23)n1-c1ccccc1` the growth was 4.52% (active).
With `COc1ccc(C2C(C#N)=C(/N=C/c3ccc(Cl)cc3)Oc3c2sc2c(C)cccc32)cc1` (stereo unspecified) the growth was 4.04% (active).
For `Cc1cc(NS(=O)(=O)c2ccc(-c3cnc(C4CC4)o3)cc2)ccc1I`, the growth was 1.38% (active).
With `COc1cc(NC2=C(Cl)C(=O)c3nc(C)ccc3C2=O)cc(OC)c1` the growth was -13.4% (active).
For `CC(C)(C)Nc1nc2c(OCCc3ccccc3)cccn2c1-c1ccccc1Cl`, the growth was -31.6% (active).
In the case of `CNCCN(C)c1ccc(Nc2cc(NC3CC3)n3ncc(C#N)c3n2)cc1NC(C)=O`, the growth is reported as -7.57% (active).
With `COc1ccc(C(=O)/C=C/c2ccc(OCc3ccc(Cl)cc3)c(OC)c2)cc1OC` the growth was 4.56% (active).
For `COc1cc(/C=C/C(=O)c2cc(OC)c(OC)c(OC)c2)ccc1OCc1ccccc1`, the growth was -9.27% (active).

In order of rising growth:
1. CCNC(=O)N1CCc2cc(OC)c(OCCc3ccc(OC)cc3)cc2C1c1ccc([N+](=O)[O-])cc1C (stereo unspecified)  14%
2. CN1CCN(CC#CCn2c3c(c4ccccc42)C[C@]2(C)[C@H]4CC=C5[C@@H]6CC(C)(C)CC[C@]6(C(=O)N6CCOCC6)CC[C@@]5(C)[C@]4(C)CC[C@H]2C3(C)C)CC1  16.2%
3. C[C@H]1OCC2(CCN(c3cnc(C(=O)Nc4cc(F)cc5cccnc45)cn3)CC2)[C@H]1N  18.9%
4. CN1CCN(c2ccc(Nc3nc(NCCCNS(=O)(=O)c4ccc(F)cc4)c4sccc4n3)cc2)CC1  28.8%
5. COc1ccc(/C=N/Nc2nc(N/N=C/c3ccc(OC)cc3O)nc(N3CCOCC3)n2)c(O)c1  30.9%
6. COc1ccc(C2CC(c3ccc(Nc4nc(NCCO)nc(Nc5ccc(Cl)cc5)n4)cc3)=Nc3c(N)nc(N)nc3N2)cc1 (stereo unspecified)  36.6%
7. CCOc1cccc(-c2nc3sccn3c2-c2ccnc(S(C)(=O)=O)n2)c1  36.9%
8. O=C(Nc1nc2ccc([N+](=O)[O-])cc2s1)Nc1ccccc1Br  37.1%
9. O=[N+]([O-])c1cc(/C=N/Nc2nc(N/N=C/c3ccc(Cl)c([N+](=O)[O-])c3)nc(N3CCCCC3)n2)ccc1Cl  41.9%
10. COc1ccc(/C=C(/C)c2ccc3ccc(OC)cc3[o+]2)c(O)c1  44%
11. COc1ccc(-c2nn3c(-c4ccccc4F)nnc3s2)cc1  47.7%
12. Nc1nc(-c2cccc([N+](=O)[O-])c2)c(N=Nc2cccc(Cl)c2)s1  56.4%
13. Nc1c(C(=O)Nc2ccc(Cl)cc2)sc2nc(-c3cnccn3)cc(-c3cccs3)c12  58.3%
14. NC(=O)c1c(NC(=O)c2cccc(OC(F)(F)F)c2)sc2c1CCC(=O)C2  60%
15. CS(=O)(=O)c1ccc(-c2nn(-c3ccccc3)cc2/C=N/NC(=O)c2nc(N)n[nH]2)cc1  76.8%
16. Cc1ccc(C2=NN(C)C(=O)C3(CCCC3)C2)cc1  77.8%
17. CCOC(=O)c1c(Nc2ccccc2)nn2c(-c3ccccc3)ccnc12  80.7%
18. CC(C)=CCC[C@](C)(O)[C@H]1CC[C@]2(C)[C@@H]1CC[C@@H]1[C@@]3(C)CCC(NC(=O)c4ccccc4C(=O)O)C(C)(C)[C@@H]3CC[C@]12C (stereo partly specified)  90.2%
19. COc1ccc(-c2cc(-c3ccc(Cl)cc3)c(C#N)c(=O)n2Cc2ccc(C(=O)O)cc2)cc1  92.1%
20. COC(=O)C(Cc1ccccc1)NS(=O)(=O)/N=C1\NC(=O)NC1=C(Cl)Cl (stereo unspecified)  96.1%
21. C/C=C/C=C1\C[C@H]2CO[C@H](O2)C1=O  99.8%
22. O=C1CSC(=O)N1Cc1cc2ccccc2nc1Cl  101%
23. O=C(/C=C/Nc1ccc(S(=O)(=O)O)cc1)c1ccc(F)cc1  102%
24. CSCCC(C(=O)O)N1C(=O)/C(=C/c2ccc(O)c(O)c2)SC1=S (stereo unspecified)  103%
25. CC(C)NC(=O)c1cc(-c2ccc(NC(=O)Nc3ccc(F)c(C(F)(F)F)c3)cc2)nc2cccnc12  109%
26. Cc1cc(C)n(C(=O)c2sc(=S)n(-c3ccccc3)c2N=Nc2c(N)n[nH]c2N)n1  110%
